High-throughput results as filed in PubChem BioAssay.
VACV Venus inh: inhibitors of vaccinia virus (Venus reporter); Potency, µM (top dose mostly 36.5 µM), for the others: at the highest dose activity change, negative = inhibition, actives largely listed as inhibitors; actives 0.46% (n = 330,000); Vaccinia virus Venus reporter expression, fluorescence; calls by dose curve; tested in A549 cells; also: nearly all actives have a fitted effect of over 30% in size
Pf growth 48h: P. falciparum growth inhibition at 48 hours (one generation) | Potency, µM (top dose mostly 28.7 µM), for the others: top-dose activity change, negative = inhibition, usual class: inhibitors | actives 5.9% (n = 310,000) | P. falciparum luciferase growth in erythrocytes, 48 h
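Cell-based growth assay: transgenic P. falciparum expressing firefly luciferase, cultured in red cells within RPMI 1640 containing 0.5% w/v Albumax, 24 mM bicarbonate and gentamycin. A drop in luciferase activity indicates inhibition.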
Pf growth 96h: P. falciparum growth inhibition at 96 hour, primary screen for plastid delayed-death inhibitors; P. falciparum luciferase reporter growth, 96 h; Potency, µM (titrated, usually from 28.7 µM), without a hit: top-dose activity change, negative = inhibition, hits mostly inhibitors; actives 6.9% (n = 320,000)
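P. falciparum expressing integrated firefly luciferase grown in erythrocytes (2% hematocrit, 0.05% parasitemia final) with compounds for 96 hours at 37 C, 5% CO2. Growth inhibition read as loss of luminescence after adding luciferase detection reagent.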
AMA1 RON2 block: inhibitors of Plasmodium falciparum AMA1-RON2 interaction; AlphaScreen AMA1-biotinylated RON2 peptide binding; Potency, µM (titrated, usually from 58.2 µM), inactives show at the top dose activity change, negative = inhibition, hits mostly inhibitors; actives 0.2% (n = 360,000);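 also: 0% = vehicle wells and -100% = peptide control; nearly all actives have a fitted effect of over 45% in size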
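AMA1 (3D7) with his tag at 25 nM final met compounds first, then biotinylated RON2 peptide at 25 nM; detection used donor plus acceptor beads, 10 µg/mL apiece, read by AlphaScreen after 30 min at room temperature.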
Vaccinia mCherry: vaccinia inhibition (mCherry reporter) | AID 720579 | actives 0.63% (n = 310,000) | Potency, µM (doses to about 36.5 µM), inactives show at the highest dose activity change, negative = inhibition, usual class: inhibitors | Vaccinia virus mCherry reporter infection, fluorescence; calls by dose curve; tested in A549 cells; also: nearly all actives have a fitted effect of over 35% in size
Active calls of the source: *; i = inactive; ? = inconclusive; nt = no result given; [ ] = dose if it differs, or a comment. The list is not random: actives were taken first. Their share in the collection is about 8.7%. Unless noted, calls follow the shape of the dose curve; as a rule, active = well fitted curve in the direction sought with a large enough effect; inconclusive = small, poorly fitted or top-dose-only effect, or another doubt; inactive = no such curve, though single readings can be large; an effect the other way counts as inactive or inconclusive. Unless noted, % is scaled to controls: 0 for no effect and ±100 for the full control effect; potency is read from the fitted curve at half-maximal effect.

SMILES | VACV Venus inh | Pf growth 48h | Pf growth 96h | AMA1 RON2 block | Vaccinia mCherry
CCOC(=O)C1(Cc2cccc(OC)c2)CCN(Cc2cccc3cnccc23)CC1 | nt | 3.7µM* | ? | 11% | nt
C(=C\c1ccnc2ccccc12)/c1ccc(N2CCNCC2)cc1 | -17% | nt | nt | nt | ?
CN(C)c1ccc(/C=C/c2ncnc3ccccc23)cc1 | i | nt | nt | nt | 73%
CCOc1ccc(CC(=O)NCc2ccc3c(c2)CCN3C(=O)c2ccccc2)cc1OCC | -8% | nt | nt | nt | -12%
O=c1c2ccccc2nnn1CSc1nnc(-c2ccco2)o1 | -29% | -3% | 1.2µM* | 0% | ?
CC(=O)Nc1ccccc1OCc1cc(=O)n2c3c(sc2n1)CCCC3 | -2% | nt | nt | nt | -10%
CC(/C=N/n1cnnc1)=C\c1ccccc1 | -9% | 26% | ? | 0% | -13%
COc1cc(CN2CCC(Cc3ccccc3)CC2)cc(OC)c1OC | nt | ? | 9.3µM* | -23% | nt
Cc1cccc(N2CCN(C(=O)CN3C(=O)COc4ccc(S(=O)(=O)N5CCCC5)cc43)CC2)c1C | 11% | nt | nt | nt | 2%
COc1ccc(OC)c(N2C(N)=NC(N)=NC23CCCC3)c1 | -7% | -12% | 5% | 11% | -13%
Cn1ccnc1SCC(=O)c1c[nH]c2ccccc12 | -9% | i | 411% | -10% | i
CCN(Cc1ccc(OC)c(F)c1)C(=O)/C=C/c1ccc(S(=O)(=O)N2CCOCC2)cc1 | nt | 10µM* | 9.3µM* | 2% | nt
Cc1nc2cc([N+](=O)[O-])ccc2c(=O)n1-c1ccc(Br)cc1 | nt | 13% | 13µM* | 6% | nt
COC(=O)N/N=C/c1cn(Cc2ccc(F)cc2)c2ccccc12 | nt | ? | -7% | -1% | nt
CCC1CN(CC(=O)NC(C)c2cn(C)nc2C)Cc2cc(OC)ccc2O1 (centres undefined) | 3% | nt | nt | nt | -9%
O=C(O)c1ccc(NC2=C/C(=N/S(=O)(=O)c3ccccc3)c3ccccc3C2=O)cc1 | ? | ? | -22% | ? | ?
CCN(CC(=O)Nc1ccccc1OC)C(=O)c1ccc(NC(=O)c2cccs2)cc1 | nt | 7.4µM* | ? | -18% | nt
O=C(NC1CC2CCC(C1)N2Cc1nnnn1Cc1ccco1)NC12CC3CC(CC(C3)C1)C2 (centres undefined) | nt | 12µM* | nt | 13% | nt
Cn1c(=O)c2c(nc(CN3CCN(Cc4ccccc4)CC3)n2Cc2cccc(Cl)c2)n(C)c1=O | -15% | 2.1µM* | 1.2µM* | -6% | -3%
CCN(CC)CCNC(=O)CNC(=S)N(CCCN1CCOCC1)Cc1cccs1 | -16% | 0% | 1.7µM* | 2% | -13%
O=C(COc1ccc(Cl)cc1)Nc1sc2c(c1C(=O)Nc1cccc(Cl)c1)CCCC2 | -12%[7.34 µM] | nt | nt | nt | -17%[7.34 µM]
CC(=O)c1c(C)[nH]c(C(=O)COc2cc(C)ccc2C(C)C)c1C | ? | nt | 4.7µM* | -2% | ?
Cc1c(OC(C)C(=O)O)ccc2c3c(c(=O)oc12)CCCC3 (centres undefined) | -15% | -1% | 10µM* | -5% | i
CN(C)S(=O)(=O)c1cc(NC(=O)c2cc(=O)c3ccccc3o2)ccc1Cl | -15% | 10µM* | ? | -9% | -15%
Nc1ccc(-c2ncc(-c3ccccc3)o2)cc1 | -9% | 9.3µM* | ? | ? | ?
SMILES | VACV Venus inh | Pf growth 48h | Pf growth 96h | AMA1 RON2 block | Vaccinia mCherry
Fc1ccccc1-n1ncc2c1ncn1nc(-c3ccccc3Cl)nc21 | -11% | nt | nt | nt | -10%
Cc1cc(C)cc(N2C(=O)CN(Cc3sccc3C)C2=S)c1 | -17% | 9.3µM* | ? | 11% | -6%
COc1ccccc1OCc1nc2ccccc2n1Cc1ccccc1 | -15% | nt | nt | nt | -3%
CSc1nnc(CNC(=O)/C=C/c2ccccc2Cl)n1-c1ccc(F)cc1 | 0% | nt | nt | nt | i
CCN1CCN(C(CNS(=O)(=O)c2ccc(OC)c(C)c2)c2cccnc2)CC1 (centres undefined) | -6% | -5% | 15µM* | 11% | 0%
COc1ccc(C(C(=O)NCC2CCCO2)N(C(=O)c2snc(C(N)=O)c2N)c2ccccc2)cc1OC (centres undefined) | -1% | ? | ? | -6% | -17%
CC1CCc2nn(CC(=O)Nc3ccccc3Cl)cc2C1 (centres undefined) | -13% | nt | nt | nt | -9%
CCc1ccc2c(c1)c(=O)c(S(=O)(=O)c1ccccc1)cn2CC(=O)Nc1cc(C)ccc1C | -7% | nt | nt | nt | 0%
